Source: PubChem BioAssay (EPA / NIEHS)
Records with an inconclusive call do not appear. The source made the active and inactive calls. Rule for the calls: active = hit-call score of the fitted dose curve at least 0.9, where 1 is the maximum; inconclusive = response in the unintended direction; inactive = score below 0.9.

target: human Retinoic Acid Receptor gamma (RARg), RARG (gene 5916) (UniProt P13631); assay: ATG_RARg_TRANS: Attagene TRANS-FACTORIAL HepG2 Assay for human Retinoic Acid Receptor gamma (RARg) (AID 2283009)
How it was run: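 HepG2 transiently transfected with GAL4-UAS reporter units and chimeric NR-Gal4 constructs; 24 h compound exposure. Reporter mRNA quantified by RT-PCR, FAM labeling, HpaI digestion and capillary electrophoresis; gain-of-signal versus DMSO.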

Chain of human Retinoic Acid Receptor gamma (RARg), RARG (gene 5916) (P13631 whole entry, looked up, the tested form may be a part): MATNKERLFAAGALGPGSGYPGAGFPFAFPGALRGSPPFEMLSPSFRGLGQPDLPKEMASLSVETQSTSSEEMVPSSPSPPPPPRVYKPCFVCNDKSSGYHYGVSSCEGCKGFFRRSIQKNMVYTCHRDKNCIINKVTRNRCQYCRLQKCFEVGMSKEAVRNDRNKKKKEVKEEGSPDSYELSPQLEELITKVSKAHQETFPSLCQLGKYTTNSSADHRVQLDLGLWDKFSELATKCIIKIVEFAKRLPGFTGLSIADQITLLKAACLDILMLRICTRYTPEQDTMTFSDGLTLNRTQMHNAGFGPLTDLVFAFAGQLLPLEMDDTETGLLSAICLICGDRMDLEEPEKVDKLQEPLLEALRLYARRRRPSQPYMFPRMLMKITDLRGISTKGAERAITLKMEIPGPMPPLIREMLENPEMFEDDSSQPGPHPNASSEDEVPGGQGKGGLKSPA

SMILES | outcome
Cc1c[nH]c(=O)[nH]c1=O | inactive
CCOC(=O)OC(=O)OCC | inactive
CCC(C)c1ccccc1 (stereo unspecified) | inactive
Cc1ccc(C)c(OCCCC(C)(C)C(=O)O)c1 | inactive
CCCSSCCC | inactive
O=C1CCCCC1C1CCCCC1 (stereo unspecified) | inactive
O=C(OCCc1ccccc1)c1ccccc1 | inactive
COC(=O)C=Cc1ccccc1 | inactive
C=C(C)C(=O)OCC(O)COc1ccc(C(C)(C)c2ccc(OCC(O)COC(=O)C(=C)C)cc2)cc1 (stereo unspecified) | inactive

target: human RAR-related Orphan Receptor beta (RORb), RORB (gene 6096) (UniProt Q92753); assay: ATG_RORb_TRANS: Attagene TRANS-FACTORIAL HepG2 Assay for human RAR-related Orphan Receptor beta (RORb) (AID 2283010)
How it was run: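 HepG2 cells transiently transfected with GAL4-UAS reporter units expressing chimeric NR-Gal4 protein; reporter mRNA measured 24 h after dosing by RT-PCR, 6-FAM labelling and capillary electrophoresis. Gain-of-signal fitted relative to DMSO baseline.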

Chain of human RAR-related Orphan Receptor beta (RORb), RORB (gene 6096) (Q92753 whole entry, looked up, the tested form may be a part): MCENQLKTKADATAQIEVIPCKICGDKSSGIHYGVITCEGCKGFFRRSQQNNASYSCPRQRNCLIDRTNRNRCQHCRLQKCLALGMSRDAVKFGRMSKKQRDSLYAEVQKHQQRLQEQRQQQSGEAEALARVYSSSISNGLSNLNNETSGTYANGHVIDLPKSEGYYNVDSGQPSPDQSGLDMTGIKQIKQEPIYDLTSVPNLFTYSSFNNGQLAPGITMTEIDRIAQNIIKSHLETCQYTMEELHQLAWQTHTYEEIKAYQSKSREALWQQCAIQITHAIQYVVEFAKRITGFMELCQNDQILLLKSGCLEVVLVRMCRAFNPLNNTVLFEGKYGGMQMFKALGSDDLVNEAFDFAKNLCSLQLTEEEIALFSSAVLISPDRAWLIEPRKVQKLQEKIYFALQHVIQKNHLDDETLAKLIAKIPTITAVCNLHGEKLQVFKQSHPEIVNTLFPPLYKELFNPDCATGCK

SMILES | outcome
CC(=O)OCc1ccccc1 | inactive
Cc1ccccc1CCO | inactive
COC(=O)c1ccc(C(=O)OC)c(C(=O)OC)c1 | inactive
CCC(C)c1ccccc1 (stereo unspecified) | inactive
Cc1ccc(C)c(OCCCC(C)(C)C(=O)O)c1 | inactive
CCC1COC(=O)O1 (stereo unspecified) | inactive
O=C(O)c1cc(O)c2ccccc2c1O | inactive
CCCSSCCC | inactive
c1ccc2cnccc2c1 | inactive
O=C1CCCCC1C1CCCCC1 (stereo unspecified) | inactive
CO[Si](CCCS)(OC)OC | inactive
C=C(C)C(=O)OCC(O)COc1ccc(C(C)(C)c2ccc(OCC(O)COC(=O)C(=C)C)cc2)cc1 (stereo unspecified) | inactive
Cc1ccc2c(c1)CCCN2 | inactive

target: human RAR-related Orphan Receptor gamma (RORg), RORC (gene 6097) (UniProt P51449); assay: ATG_RORg_TRANS: Attagene TRANS-FACTORIAL HepG2 Assay for human RAR-related Orphan Receptor gamma (RORg) (AID 2283011)
How it was run: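 Reporter transcripts from a transfected RORg-GAL4 chimera in HepG2 cells were quantified 24 h after dosing by RT-PCR, 6-FAM labelling, HpaI digestion and capillary electrophoresis; increases over DMSO baseline were fitted.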

Chain of human RAR-related Orphan Receptor gamma (RORg), RORC (gene 6097) (P51449 whole entry, looked up, the tested form may be a part): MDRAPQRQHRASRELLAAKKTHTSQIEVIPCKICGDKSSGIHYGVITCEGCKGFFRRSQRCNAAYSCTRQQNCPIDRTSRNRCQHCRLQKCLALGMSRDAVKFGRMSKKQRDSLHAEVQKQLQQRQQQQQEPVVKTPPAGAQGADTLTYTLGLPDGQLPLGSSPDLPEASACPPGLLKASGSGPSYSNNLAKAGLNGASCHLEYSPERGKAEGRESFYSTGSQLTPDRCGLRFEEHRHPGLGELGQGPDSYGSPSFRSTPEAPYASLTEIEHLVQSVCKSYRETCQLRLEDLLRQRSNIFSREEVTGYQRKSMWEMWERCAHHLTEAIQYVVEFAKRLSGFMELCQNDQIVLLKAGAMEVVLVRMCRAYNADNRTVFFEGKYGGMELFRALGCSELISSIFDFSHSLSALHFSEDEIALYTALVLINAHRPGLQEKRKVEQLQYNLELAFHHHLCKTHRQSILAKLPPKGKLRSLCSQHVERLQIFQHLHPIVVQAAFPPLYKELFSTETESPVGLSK

SMILES | outcome
Cc1ccccc1CCO | inactive
CC(C)=CCl | inactive
O=S(=O)(O)c1ccc(Nc2nc(Nc3ccc(C=Cc4ccc(Nc5nc(Nc6ccc(S(=O)(=O)O)cc6)nc(N(CCO)CCO)n5)cc4S(=O)(=O)O)c(S(=O)(=O)O)c3)nc(N(CCO)CCO)n2)cc1 | inactive
COC(=O)c1ccccc1C | inactive
COC(C=C(C)CCC=C(C)C)OC | inactive
CCCSSCCC | inactive
COC(=O)C=Cc1ccccc1 | inactive
O=C(O)CC(C(=O)O)S(=O)(=O)O (stereo unspecified) | inactive
CC(C)CC(=O)OCc1ccccc1 | inactive

target: Retinoic acid receptor RXR-alpha (Homo sapiens) (UniProt P19793); assay: ATG_RXRa_TRANS: Attagene TRANS-FACTORIAL HepG2 Assay for human Retinoid X Receptor alpha (RXRa) (AID 2283012)
How it was run: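 HepG2 cells transiently transfected with GAL4-UAS reporter units and chimeric RXRa-Gal4 protein, treated 24 h. Reporter mRNA measured by RT-PCR, fluorescent labelling, HpaI digestion and capillary electrophoresis. Induction fitted against DMSO.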

Chain of Retinoic acid receptor RXR-alpha (Homo sapiens) (P19793 whole entry, looked up, the tested form may be a part): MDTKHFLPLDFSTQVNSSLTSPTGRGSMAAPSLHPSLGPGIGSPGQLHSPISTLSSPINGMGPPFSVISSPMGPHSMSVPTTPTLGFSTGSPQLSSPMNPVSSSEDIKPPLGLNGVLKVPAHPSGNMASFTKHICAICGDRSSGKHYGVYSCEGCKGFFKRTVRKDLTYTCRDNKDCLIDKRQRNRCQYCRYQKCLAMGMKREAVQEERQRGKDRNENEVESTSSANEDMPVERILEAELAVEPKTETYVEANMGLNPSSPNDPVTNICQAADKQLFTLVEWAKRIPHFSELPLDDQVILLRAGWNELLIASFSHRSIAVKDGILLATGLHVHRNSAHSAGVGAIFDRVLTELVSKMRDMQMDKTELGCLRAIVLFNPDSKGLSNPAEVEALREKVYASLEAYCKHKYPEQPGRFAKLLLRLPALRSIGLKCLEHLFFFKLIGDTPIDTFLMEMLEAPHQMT

SMILES | outcome
CC(=O)OCc1ccccc1 | inactive
CCCC1CCCC(=O)O1 (stereo unspecified) | inactive
Cc1ccccc1CCO | inactive
CC(CC=O)CC(C)(C)C (stereo unspecified) | inactive
CCOC(=O)OC(=O)OCC | inactive
CCCCOC(=O)CCC(C)=O | inactive
CC(C)=CCl | inactive
O=S(=O)(O)c1ccc(Nc2nc(Nc3ccc(C=Cc4ccc(Nc5nc(Nc6ccc(S(=O)(=O)O)cc6)nc(N(CCO)CCO)n5)cc4S(=O)(=O)O)c(S(=O)(=O)O)c3)nc(N(CCO)CCO)n2)cc1 | inactive
CCC1COC(=O)O1 (stereo unspecified) | inactive
C=CCOC(=O)c1ccc(C(=O)OCC=C)c(C(=O)OCC=C)c1 | inactive
O=C1CCCCC1C1CCCCC1 (stereo unspecified) | inactive
CO[Si](CCCS)(OC)OC | inactive
C=C(C)C(=O)OCC(O)COc1ccc(C(C)(C)c2ccc(OCC(O)COC(=O)C(=C)C)cc2)cc1 (stereo unspecified) | inactive
C=CCCCCCCCCO | inactive
CCOC(=O)c1ccc(C)cc1 | inactive
O=C(O)/C=C/c1ccccc1 | inactive
O=C(O)CC(C(=O)O)S(=O)(=O)O (stereo unspecified) | inactive
C/C=C/C=C/CCCCCCCO | inactive

target: human Retinoid X Receptor beta (RXRb), RXRB (gene 6257) (UniProt P28702); assay: ATG_RXRb_TRANS: Attagene TRANS-FACTORIAL HepG2 Assay for human Retinoid X Receptor beta (RXRb) (AID 2283013)
How it was run: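 HepG2 cells were transiently transfected with multiplexed GAL4-UAS reporters and a chimeric RXRb-Gal4 construct, then exposed for 24 h. Reporter mRNA was quantified by RT-PCR, FAM labeling, HpaI digestion and capillary electrophoresis; gain of signal was scored against DMSO.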

Chain of human Retinoid X Receptor beta (RXRb), RXRB (gene 6257) (P28702 whole entry, looked up, the tested form may be a part): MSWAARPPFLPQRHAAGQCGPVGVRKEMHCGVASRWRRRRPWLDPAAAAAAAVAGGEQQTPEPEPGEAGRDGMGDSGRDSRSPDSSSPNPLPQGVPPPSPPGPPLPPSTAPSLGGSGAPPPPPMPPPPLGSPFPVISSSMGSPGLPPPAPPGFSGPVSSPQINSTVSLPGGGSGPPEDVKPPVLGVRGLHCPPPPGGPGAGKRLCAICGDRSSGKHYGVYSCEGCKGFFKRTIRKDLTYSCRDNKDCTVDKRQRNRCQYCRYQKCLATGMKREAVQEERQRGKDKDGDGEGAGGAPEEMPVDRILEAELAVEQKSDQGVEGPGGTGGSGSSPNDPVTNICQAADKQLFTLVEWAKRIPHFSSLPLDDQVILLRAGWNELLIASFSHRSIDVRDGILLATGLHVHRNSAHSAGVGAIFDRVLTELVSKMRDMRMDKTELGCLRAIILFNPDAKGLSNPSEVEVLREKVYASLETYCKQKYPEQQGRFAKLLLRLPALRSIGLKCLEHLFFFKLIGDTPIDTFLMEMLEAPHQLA

SMILES | outcome | AC50
CC(=O)OCc1ccccc1 | inactive | 
Cc1c[nH]c(=O)[nH]c1=O | inactive | 
CCCC1CCCC(=O)O1 (stereo unspecified) | inactive | 
Cc1ccccc1CCO | inactive | 
CC(CC=O)CC(C)(C)C (stereo unspecified) | inactive | 
CCCCOC(=O)CCC(C)=O | inactive | 
COC(=O)c1ccc(C(=O)OC)c(C(=O)OC)c1 | inactive | 
O=S(=O)(O)c1ccc(Nc2nc(Nc3ccc(C=Cc4ccc(Nc5nc(Nc6ccc(S(=O)(=O)O)cc6)nc(N(CCO)CCO)n5)cc4S(=O)(=O)O)c(S(=O)(=O)O)c3)nc(N(CCO)CCO)n2)cc1 | inactive | 
CCCCCCCCCCCCCCCCCCOS(=O)(=O)O |  | 34.3 µM (active)
CCC(C)c1ccccc1 (stereo unspecified) | inactive | 
Cc1ccc(C)c(OCCCC(C)(C)C(=O)O)c1 | inactive | 
CCC1COC(=O)O1 (stereo unspecified) |  | 70.1 µM (active)
COC(C=C(C)CCC=C(C)C)OC | inactive | 
O=C(O)c1cc(O)c2ccccc2c1O | inactive | 
Cc1cc(C)c(C=O)c(C)c1 | inactive | 
C=CCOC(=O)c1ccc(C(=O)OCC=C)c(C(=O)OCC=C)c1 | inactive | 
O=C1CCCCC1C1CCCCC1 (stereo unspecified) | inactive | 
CO[Si](CCCS)(OC)OC | inactive | 
O=C(OCCc1ccccc1)c1ccccc1 | inactive | 
COC(=O)C=Cc1ccccc1 | inactive | 
CCC(C)N (stereo unspecified) | inactive | 
Cc1ccc2c(c1)CCCN2 | inactive | 
C1CCSC1 | inactive | 
C=CCCCCCCCCO | inactive | 
CCOC(=O)c1ccc(C)cc1 | inactive | 
O=C(O)/C=C/c1ccccc1 |  | 121 µM (active)
CC(C)CC(=O)OCc1ccccc1 | inactive | 

target: human Thyroid Receptor alpha (THRa1), THRA (gene 7067) (UniProt P10827); assay: ATG_THRa1_TRANS: Attagene TRANS-FACTORIAL HepG2 Assay for human Thyroid Receptor alpha (THRa1) (AID 2283014)
How it was run: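 Transcripts from GAL4-UAS-driven reporters, measured after 24 h compound exposure by RT-PCR plus capillary electrophoresis of 6-FAM-labeled fragments, were fitted for gain of signal relative to DMSO. Cells: transiently transfected HepG2 expressing NR-Gal4 chimeras.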

Chain of human Thyroid Receptor alpha (THRa1), THRA (gene 7067) (P10827 whole entry, looked up, the tested form may be a part): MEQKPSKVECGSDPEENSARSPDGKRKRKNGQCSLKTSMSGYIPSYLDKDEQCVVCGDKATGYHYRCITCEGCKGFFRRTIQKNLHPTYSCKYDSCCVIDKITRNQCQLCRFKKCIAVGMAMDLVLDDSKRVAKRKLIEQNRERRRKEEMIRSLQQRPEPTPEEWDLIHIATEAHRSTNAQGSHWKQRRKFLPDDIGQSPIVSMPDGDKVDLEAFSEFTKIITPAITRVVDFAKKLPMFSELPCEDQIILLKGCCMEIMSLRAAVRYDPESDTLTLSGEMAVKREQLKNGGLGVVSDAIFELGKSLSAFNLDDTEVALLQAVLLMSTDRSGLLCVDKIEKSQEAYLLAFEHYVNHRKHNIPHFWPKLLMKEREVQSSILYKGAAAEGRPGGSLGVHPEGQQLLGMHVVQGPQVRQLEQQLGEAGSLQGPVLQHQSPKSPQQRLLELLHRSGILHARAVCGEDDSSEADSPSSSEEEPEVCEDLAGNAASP

SMILES | outcome | AC50
Cc1c[nH]c(=O)[nH]c1=O | inactive | 
CCCC1CCCC(=O)O1 (stereo unspecified) | inactive | 
CC(CC=O)CC(C)(C)C (stereo unspecified) | inactive | 
CCOC(=O)OC(=O)OCC | inactive | 
CCCCOC(=O)CCC(C)=O | inactive | 
CC(C)=CCl | inactive | 
COC(=O)c1ccccc1C | inactive | 
CCCCCCCCCCCCCCCCCCOS(=O)(=O)O | inactive | 
CCC(C)c1ccccc1 (stereo unspecified) | inactive | 
O=C(O)c1cc(O)c2ccccc2c1O | inactive | 
Cc1cc(C)c(C=O)c(C)c1 | inactive | 
C=CCOC(=O)c1ccc(C(=O)OCC=C)c(C(=O)OCC=C)c1 | inactive | 
c1ccc2cnccc2c1 | inactive | 
CO[Si](CCCS)(OC)OC | inactive | 
COC(=O)C=Cc1ccccc1 | inactive | 
C=C(C)C(=O)OCC(O)COc1ccc(C(C)(C)c2ccc(OCC(O)COC(=O)C(=C)C)cc2)cc1 (stereo unspecified) |  | 23.8 µM (active)
C1CCSC1 | inactive | 
C=CCCCCCCCCO | inactive | 
O=C(O)/C=C/c1ccccc1 | inactive | 
C/C=C/C=C/CCCCCCCO | inactive | 
